Results on 20 compounds are retold here after PubChem BioAssay (NCI).

Test [1] can be described thus: NCI Yeast Anticancer Drug Screen. Data for the rad50 strain (AID 155).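 Also: 0% = growth of vehicle-only cultures of the same strain.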 The settings on record: S. cerevisiae rad50 strain growth inhibition; at 50.0 µM; hits give high values. A digest of the protocol:
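Growth of the mutant yeast was measured after compound exposure and referenced to vehicle-treated cultures.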

Test [2] in a line: NCI Yeast Anticancer Drug Screen. Data for the mec2-1 strain (AID 157). Conditions: S. cerevisiae mec2-1 strain, at 50.0 µM, hits give high values. A digest of the protocol: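 Cells of the genetically defined mec2-1 yeast strain are incubated with test compound. Inhibition of growth is calculated against vehicle-treated controls.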
The nature of test [3]: NCI Yeast Anticancer Drug Screen. Data for the sgs1 mgt1 strain (AID 161).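 Also: 0% = growth of cultures given vehicle only.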 The settings on record: S. cerevisiae sgs1 mgt1 strain, at 50.0 µM, hits give high values. In a few lines: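 Inhibition of yeast growth, normalised to vehicle-treated controls, is reported for a strain bearing genetic alterations in DNA damage repair.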
Test [4] can be described thus: NCI Yeast Anticancer Drug Screen. Data for the cln2 rad14 strain (AID 165).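 Also: 0% = growth equal to vehicle treated cultures.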 Conditions: S. cerevisiae cln2 rad14 strain, at 50.0 µM, hits give high values. In a few lines:
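The screen exposed genetically defined yeast (cln2 rad14) to test compounds and scored growth inhibition relative to vehicle-treated controls.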

A short description of test [5]: NCI Yeast Anticancer Drug Screen. Data for the bub3 strain (AID 167). Conditions: S. cerevisiae bub3 mutant strain, at 50.0 µM, hits give high values. In a few lines: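 Whole-cell yeast assay. The mutant strain was incubated with compounds, and growth inhibition was determined by comparison with vehicle-treated cells.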
Test [6] in a line: NCI Yeast Anticancer Drug Screen. Data for the mlh1 rad18 strain (AID 175). Conditions: S. cerevisiae mlh1 rad18 strain growth inhibition; at 50.0 µM; hits give high values. In a few lines:
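Compound-treated yeast growth, normalised to vehicle controls. Strain bears defined DNA repair mutations.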

The panel holds about 79,000 compounds, 15% with a hit somewhere; the sample as a whole holds those more often. A number with no mark means an inactive call. Active and inactive are the calls of the source. Rule as the data show it: active = growth inhibition above about 70%; inactive = the rest. *1 amine or outer side, *2 acyl side, *3 side chain or, on linkers, in order; H or OH if unused. Where a SMILES comes first, the peptide text is derived from it. Bridges are numbered along the chain shown (N, C = ends). Roman numbers before positions name the chains, in order. [ ]: non-standard residue; d: D form. Actinocin(1to9) = Cc1c2oc3c(C)ccc(C(=O)[*:2])c3nc-2c(C(=O)[*:1])c(N)c1=O; NMeV = CN[CH](C(=O)O)C(C)C; Aze = O=C(O)[CH]1CCN1; Sar = CNCC(=O)O

`Cc1ccn2c(-c3ccccc3)nnc2c1`: the growth inhibition in test [1] is -23.6%; in test [2], -17.7%; in test [3], -14.6%; in test [4] it was -11.8%; in test [5], -18.1%; in test [6], -16%.
Turning to `O=[N+]([O-])CC1=CCCCC1`, the growth inhibition in test [1] was 30.6%; in test [2], 12.2%; in test [3], 25.9%; in test [4], 4.05%; in test [5] it was -5.05%; in test [6], 16.6%.
For the compound `O=C(O)c1nc2ccccc2c(=O)[nH]1`, the growth inhibition in test [1] was -3.4%; in test [2], -4.25%; in test [3], -9.7%; in test [4] it was -43.1%; in test [5], -12.2%; in test [6] it was -4.6%.
Consider `CC(C)COC(=O)C(=O)OCC(C)C`, for which the growth inhibition in test [1] is 14.9%; in test [2], 23.1%; in test [3], -6.45%; in test [4], 34%; in test [5], -5.05%; in test [6] it was -14.7%.
With `Cc1ccc(-c2cs/c(=N\N=C3/CSC(=O)N3Cc3ccccc3)n2-c2cccc(C)c2)cc1`, the growth inhibition in test [1] is 24.4%; in test [2], 1.2%; in test [3] it was -11.2%; in test [4], -4.3%; in test [5] it was 4.1%; in test [6], 22.2%.
Turning to `Cc1ccc(C(=O)c2ccc(O)cc2)cc1`, the growth inhibition in test [1] is -25.4%; in test [2] it was -7.65%; in test [3], -6.5%; in test [4], -21.8%; in test [5] it was -7.6%; in test [6], -14.2%.
In the case of `C(=C\c1cc(-c2ccc3ccccc3n2)nc2ccc3ccccc3c12)/c1ccc2ccccc2n1`, the growth inhibition in test [1] was 9.7%; in test [2], -1.4%; in test [3] it was 26.9%; in test [4] it was 28.9%; in test [5], 25.5%; in test [6], -11.2%.
As for `CCC(=O)Nc1ccccc1-c1ccccc1`, the growth inhibition in test [1] is 25.6%; in test [2], 19%; in test [3], 16.9%; in test [4], 7.6%; in test [5], -1.8%; in test [6] it was 2.5%.
Turning to `CC1=NN(c2nc(N)nc(CO)n2)C(C)(C)C1`, the growth inhibition in test [1] is 12.2%; in test [2] it was 5.75%; in test [3], 3.2%; in test [4], 5.55%; in test [5], 1%; in test [6] it was -72.5%.
`O=C(O)CCc1ccsc1`: the growth inhibition is -17.6% in test [1]; 4.55% in test [2]; -21.9% in test [3]; -28.4% in test [4]; -10.5% in test [5]; 4.45% in test [6].
Turning to `Cc1c2oc3c(C)ccc(C(=O)NC4C(=O)NC(C(C)C)C(=O)N5CCCC5C(=O)N(C)CC(=O)N(C)C(C(C)C)C(=O)OC4C)c3nc-2c(C(=O)NC2C(=O)NC(C(C)C)C(=O)N3CCC3C(=O)N(C)CC(=O)N(C)C(C(C)C)C(=O)OC2C)c(N)c1=O` (stereo not given) (I: TV[Aze][Sar][NMeV] / II: TVP[Sar][NMeV]; ester I:1-I:C, II:1-II:C; linker I:N-II:N via Actinocin(1to9); configuration not given here), the growth inhibition in test [1] was 90.3% (active); in test [2], 92.2% (active); in test [3] it was 92.5% (active); in test [4] it was 86.8% (active); in test [5] it was 89% (active); in test [6], 90% (active).
`CC(=O)Oc1ccc(C(=O)c2ccc(OC(C)=O)cc2)cc1`: the growth inhibition was -7.5% in test [1]; -16.6% in test [2]; 6.25% in test [3]; -22.4% in test [4]; -4.45% in test [5]; 22.2% in test [6].
In the case of `Cn1c(=O)c2sc3cc4c(cc3c2c2ccccc21)sc1c(=O)n(C)c2ccccc2c14`, the growth inhibition is 23.2% in test [1]; -8.1% in test [2]; 22.9% in test [3]; 3.85% in test [4]; 23.2% in test [5]; 24.9% in test [6].
With `CCOC(=O)c1c2cccccc-2nc1Nc1cccc2c(C)ccnc12`, the growth inhibition in test [1] is 11.7%; in test [2], -21%; in test [3], -2.8%; in test [4], 9.7%; in test [5], -16.1%; in test [6], 5.55%.
Turning to `CCCC(C)c1ccc(C(=O)O)cc1` (stereo not given), the growth inhibition in test [1] is 10.2%; in test [2], -10.7%; in test [3] it was 4.45%; in test [4], 11.2%; in test [5], -18.1%; in test [6], 20.9%.
For `NC(=O)SCC(N)C(=O)O` (stereo not given), the growth inhibition in test [1] is 0.25%; in test [2], -21.4%; in test [3], 1.55%; in test [4] it was 3.55%; in test [5], 4.95%; in test [6] it was 6.8%.
With `O=C1c2ccccc2C(=O)N1CNc1ccccc1S`, the growth inhibition in test [1] was 13.2%; in test [2], 5.1%; in test [3] it was 19.6%; in test [4], 28.4%; in test [5], 22.1%; in test [6], -8%.
In the case of `CSC1=NC=C(C#N)C2=NC(c3ccccc3)NN12` (stereo not given), the growth inhibition in test [1] is -0.3%; in test [2], -5.55%; in test [3] it was -6.6%; in test [4] it was -14.2%; in test [5] it was 2.8%; in test [6], 7%.
Turning to `O=C1CCCCC1O` (stereo not given), the growth inhibition in test [1] is -18.4%; in test [2], -50.8%; in test [3], -15.2%; in test [4] it was 0.05%; in test [5], -13.8%; in test [6] it was -26.1%.
With `NC(=Nc1ccc(Br)cc1)/N=C(/N)Nc1cccc(S(=O)(=O)Nc2ncc(Cl)cn2)c1`, the growth inhibition in test [1] is 10.2%; in test [2], -8.75%; in test [3], 25.2%; in test [4], 15.8%; in test [5] it was 1.95%; in test [6] it was 4.95%.
